# Reference: PubChem BioAssay (NCATS)
# Records with an inconclusive call do not appear. Values without a mark were called inactive. The source made the active and inactive calls. The call rests on the fitted dose curve; in most records, active means well fitted inhibition curve with a large enough effect; inconclusive means small, poorly fitted or top-dose-only effect; inactive means flat fitted curve, though single readings scatter.
# Experiments:
# Test in all cases: Cytotoxic Profiling of Annotated Libraries Using Quantitative High-Throughput Screening (AID 1296008); further: nearly all actives have a fitted effect of over 60% in size
# Conditions in all cases: Five cell lines viability, CellTiter-Glo ATP luminescence, 48-72 h; max response: hits give low values
# [1] = system: HaCat
# How it was run: (§1)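 Cells exposed to compounds for 48 or 72 hr at 37 degrees Celsius. Viability read as ATP-coupled luminescence with CellTiter-Glo after 10 min at room temperature.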
# [2] = system: KB-3-1
# How it was run: as §1
# [3] = system: NIH3T3
# How it was run: as §1
# On the % scale 0 is the no-effect control and ±100 the full control effect; potency means the concentration at half of the fitted maximal effect.
smiles,measurement,setting,value
CCOCc1cc(OC)c(-c2ccc(C[C@H](NC(=O)c3c(F)cccc3F)C(=O)O)cc2)c(OC)c1,outcome,[1],inactive
same,outcome,[2],inactive
CC(C)(C)Nc1nc(Nc2ccc(C(N)=O)cc2)cc(N)c1C#N,max response,[1],-5.65%
same,Potency,[2],5800 nM (active)
COc1ccc(C(=O)Nc2ncc(-c3ccc(C(=O)O)cc3)s2)cc1,Potency,[1],5800 nM (active)
same,Potency,[2],2910 nM (active)
CC1=C(C(=O)OCc2ccccc2)C(c2ccc(-c3ccccc3)cc2)NC(=O)N1CCCCCC(=O)O (centres undefined),max response,[1],-18.2%
same,outcome,[2],inactive
C=C1C(=O)OC2C1CCC(=C)C1CC(OC(C)=O)C(=C)C12 (centres undefined),max response,[1],-12%
same,max response,[2],1.53%
COc1ccc(C2=N[C@@H](c3ccc(Cl)cc3)[C@@H](c3ccc(Cl)cc3)N2C(=O)N2CCNC(=O)C2)c(OC(C)C)c1,max response,[1],-13.8%
same,max response,[2],6.36%
Cc1ccc(C(=O)Nc2noc3ccccc23)cc1,max response,[1],-29.9%
same,outcome,[2],inactive
CNCc1ccc(-c2cc(-c3nc(-c4ccc(S(=O)(=O)C(C)C)cc4)cnc3N)on2)cc1,max response,[1],-11.6%
same,Potency,[2],1300 nM (active)
COc1cc2ncnc(Nc3cccc(O)c3)c2cc1OC,Potency,[1],4610 nM (active)
same,outcome,[2],inactive
COc1ccccc1NC(=O)OCC1CCN(C(=O)OC(C)(C)C)CC1,max response,[1],2.46%
same,max response,[2],-8.5%
C=CC(=O)Nc1cccc(Nc2nc(Nc3ccc(N4CCN(C(C)=O)CC4)cc3OC)ncc2C(F)(F)F)c1,Potency,[1],2910 nM (active)
same,Potency,[2],11600 nM (active)
CCC(Nc1ncnc2nc[nH]c12)c1nc2cccc(F)c2c(=O)n1-c1ccccc1 (centres undefined),max response,[1],-6.65%
same,outcome,[2],inactive
C=C(C)C(=O)OC1CC2(C)OC(=CC2=O)C(=C)CC2OC(=O)C(COC)C12 (centres undefined),max response,[1],-21.9%
same,max response,[2],-15.6%
O=C(Cc1ccc(-c2ccccc2)cc1)NC1CCC1,max response,[1],-21.1%
same,max response,[2],4.19%
CNS(=O)(=O)c1ccccc1Nc1nc(Nc2ccc(N3CCN(C)CC3)cc2OC)ncc1Cl,Potency,[1],2590 nM (active)
same,Potency,[2],920 nM (active)
CC(=O)N1CCN(C(=O)Cc2ccc(Nc3ncc(F)c(Nc4ccc(C(=O)Nc5ccccc5Cl)cc4)n3)cc2)CC1,Potency,[1],4110 nM (active)
same,Potency,[2],5170 nM (active)
C[C@@H]1O[C@@H](O[C@H]2[C@H](O)[C@@H](O)[C@H](O[C@H]3[C@H](O[C@H]4CC[C@@]5(C)C(=CC[C@@H]6C5CC[C@]5(C)[C@@H]7[C@H](C[C@@H]65)O[C@]5(CC[C@@](C)(CO[C@@H]6O[C@H](CO)[C@@H](O)[C@H](O)[C@H]6O)O5)[C@H]7C)C4)O[C@H](CO)[C@@H](O)[C@@H]3O)O[C@@H]2CO)[C@H](O)[C@H](O)[C@H]1O (some centres undefined),max response,[1],-8.19%
same,Potency,[2],778 nM (active)
Cc1noc(-c2ccc(-c3ccc(CC(=O)O)cc3)cc2)c1NC(=O)O[C@H](C)c1ccccc1,max response,[1],-1.06%
same,max response,[2],0.957%
O=C(O)[C@@H]1C[C@H]2C[C@@H](CCc3nn[nH]n3)CC[C@H]2CN1,max response,[1],2.14%
same,outcome,[2],inactive
COc1cccc(-c2cc(NCc3ccc4c(c3)OCO4)nc(N)n2)c1,max response,[1],-46.3%
same,Potency,[2],231 nM (active)
CC(=O)O[C@@](C)(C(=O)/C=C/C(C)(C)O)[C@H]1[C@H](O)C[C@@]2(C)[C@@H]3CC=C4[C@@H](C=C(O)C(=O)C4(C)C)[C@]3(C)C(=O)C[C@]12C,Potency,[1],1420 nM (active)
same,Potency,[2],1000 nM (active)
CC(C)(C(=O)NCC(F)(F)C(F)(F)F)C(=O)NC1C(=O)Nc2ccccc2-c2ccccc21 (centres undefined),Potency,[1],16400 nM (active)
same,Potency,[2],18400 nM (active)
O=C(C(c1ccccc1)c1ccccc1)N1CCN(CC(O)COc2cccc3ncccc23)CC1 (centres undefined),max response,[1],-24.2%
same,max response,[2],-28.1%
same,max response,[3],-26.9%
COc1nc2sc(C(=O)NC3CC3)c(N)c2c(C)c1Cl,max response,[1],-34.1%
same,outcome,[2],inactive
C=CC(C)(C)C12C=C(OC)C(=O)N3C(C(C)C)C(=O)NC31N(OC)c1ccccc12 (centres undefined),max response,[1],-0.498%
same,outcome,[2],inactive
same,max response,[3],-14.5%
COc1ccc(-c2cnc(-c3cccc4c3-c3ccccc3C4=O)o2)cc1,max response,[1],-2.01%
same,Potency,[2],70.9 nM (active)
CC(C)(C)NC(=O)[C@@H](c1cccnc1)N(C(=O)c1ccco1)c1ccc(C(C)(C)C)cc1,max response,[1],-16.4%
same,outcome,[2],inactive
same,max response,[3],4.2%
CC(C)C(C#N)O[C@@H]1O[C@H](CO[C@@H]2O[C@@H](C)[C@H](O)[C@@H](O)[C@H]2O)[C@@H](O)[C@H](O)[C@H]1O (some centres undefined),max response,[1],-12%
same,max response,[2],-1.19%
same,max response,[3],-15%
C/C=C1\[C@H](OC2OC(COC3OC(CO)C(O)C(O)C3O)C(O)C(O)C2O)OC=C(C(=O)OC)[C@H]1CC(=O)OCCc1ccc(O)cc1 (some centres undefined),max response,[1],-0.414%
same,max response,[2],2.72%
same,max response,[3],-38.2%
CC(=O)O[C@@H]1C[C@@H](OC(C)=O)C(C)(C)/C=C/[C@H](C)[C@H](OC(C)=O)[C@@]2(O)C[C@H](C)[C@H](OC(=O)c3ccccc3)[C@@H]2/C=C/1C,max response,[1],4.68%
same,max response,[2],5.28%
same,max response,[3],-4.04%
CC(=O)OC1C(OC(=O)c2ccccc2)C2C(C)(C)CC(=O)CC2(C)C23CCC(C)(C2)C(O)CC13 (centres undefined),max response,[1],1.97%
same,max response,[2],-13.9%
same,max response,[3],-5.55%
CC(O)/C=C/C1C(C)C(O[C@@H]2O[C@H](CO)[C@@H](O)[C@H](O)[C@H]2O)C(O)CC1(C)C (some centres undefined),max response,[1],1.9%
same,max response,[2],3.1%
same,max response,[3],0.539%
CC1OC(OC2C(CO)OC(OCC3OC(OC(=O)C45CCC(C)(C)CC4C4=CCC6C7(C)CCC(OC8OC(CO)C(O)C(OC9OC(CO)C(O)C(O)C9O)C8O)C(C)(C)C7CCC6(C)C4(C)CC5)C(O)C(O)C3O)C(O)C2O)C(O)C(O)C1OC1OC(CO)C(O)C(O)C1O (centres undefined),max response,[1],-8.62%
same,max response,[2],-0.0406%
same,max response,[3],-0.84%
CC12CCC3c4ccc(O)cc4CCC3C1CC(OC1OC(C(=O)O)C(O)C(O)C1O)C2O (centres undefined),max response,[1],-15%
same,outcome,[2],inactive
same,max response,[3],4.17%
CC(C)CCC1(O)C(=O)C(C)(C)C(O[C@@H]2O[C@H](CO)[C@@H](O)[C@H](O)[C@H]2O)C(C)(C)C1O (some centres undefined),max response,[1],-4.8%
same,max response,[2],0.0434%
same,max response,[3],-0.747%
O=C(O[C@H]1[C@@H]2C[C@@H]3OC[C@](O)([C@@H]1Cl)[C@H]2C(O[C@@H]1O[C@H](CO)[C@@H](O)[C@H](O)[C@H]1O)O3)c1ccc(O)c(O)c1 (some centres undefined),max response,[1],-10.7%
same,max response,[2],6.86%
same,max response,[3],3.52%
COC1C(CO)OC(n2cnc3c(=O)[nH]cnc32)C1O (centres undefined),max response,[1],-1.42%
same,max response,[2],2.15%
same,max response,[3],-5.01%
CC(Cc1cc2c(c(C(N)=O)c1)N(CCCO)CC2)NCCOc1ccccc1OCC(F)(F)F (centres undefined),max response,[1],2.13%
same,max response,[2],-19.6%
same,max response,[3],2.09%
CC1COC(Nc2ccc3ncnc(Nc4ccc(OCc5nccs5)c(Cl)c4)c3c2)=N1 (centres undefined),Potency,[1],1840 nM (active)
same,max response,[2],-8.52%
same,max response,[3],3.7%
COc1c2c(c(C)c3c1C(=O)OC3)OC1(C)CC(O)C34OC(OC)(CC(OC(C)=O)C3(C)C1C2)OC4(C)C (centres undefined),outcome,[1],inactive
same,max response,[2],1.81%
same,max response,[3],-0.676%
OC[C@H]1O[C@@H](O[C@H]2[C@H](OCCc3ccccc3)O[C@H](CO)[C@@H](O)[C@@H]2O)[C@H](O)[C@@H](O)[C@@H]1O,max response,[1],-12%
same,max response,[2],5.74%
same,max response,[3],-1.68%
CCC1C(=O)N(C)c2cnc(Nc3ccc(C(=O)NC4CCC(N5CCN(CC6CC6)CC5)CC4)cc3OC)nc2N1C(C)C (centres undefined),Potency,[1],36.6 nM (active)
same,Potency,[2],5.2 nM (active)
same,Potency,[3],1640 nM (active)
OC/C=C/c1ccc(O[C@@H]2O[C@H](CO)[C@@H](O)[C@H](O)[C@H]2O)cc1,max response,[1],4.35%
same,max response,[2],3.13%
same,max response,[3],-0.785%
C=C1C(O)C[C@@H]2C(C(=O)O)=CO[C@@H](O[C@@H]3O[C@H](CO)[C@@H](O)[C@H](O)[C@H]3OC(=O)c3ccc(O)cc3)[C@H]12 (some centres undefined),max response,[1],0.151%
same,outcome,[2],inactive
same,max response,[3],4.25%
CC(CCC1(O)OC2CC3C4CCC5CC(O[C@@H]6O[C@H](CO)[C@@H](O)[C@H](O)[C@H]6O[C@@H]6O[C@@H](C)[C@H](O)[C@@H](O)[C@H]6O)C(O)CC5(C)C4CCC3(C)C2C1C)CO[C@@H]1O[C@H](CO)[C@@H](O)[C@H](O)[C@H]1O (some centres undefined),max response,[1],-8.4%
same,max response,[2],-6.35%
same,max response,[3],-21%
C=C1CCC2C(C)(C(=O)O)CCCC2(C)C1CC/C(=C\CO)CO (centres undefined),max response,[1],-8.15%
same,max response,[2],8.33%
same,max response,[3],3.98%
Clc1cc2c(NC3CCCC3)nnc(-c3ccncc3)c2cc1Cl,max response,[1],-55.6%
same,max response,[2],2.36%
same,max response,[3],-2.41%
CC(C)CNCc1ccc(-c2ccccc2S(=O)(=O)N2CCCC2)cc1,max response,[1],-12.3%
same,max response,[2],-1.28%
same,max response,[3],-1.63%
Cc1cccc(S(=O)(=O)N2CCC[C@@H]2CCN2CCC(C)CC2)c1,max response,[1],-28.1%
same,max response,[2],-9.32%
same,max response,[3],-11.7%
CCc1cnn2c(NCc3ccc[n+]([O-])c3)cc(N3CCCCC3CCO)nc12 (centres undefined),Potency,[1],46.1 nM (active)
same,Potency,[2],9.2 nM (active)
same,Potency,[3],65.1 nM (active)
COc1ccc(C[C@H](N)C(=O)N[C@@H]2[C@H](O)[C@H](n3cnc4c(N(C)C)ncnc43)O[C@@H]2CO)cc1,Potency,[1],1460 nM (active)
same,Potency,[2],731 nM (active)
same,Potency,[3],4610 nM (active)
